# An excerpt weighted towards active compounds, which were near 17% of everything screened.
# ATXN viability: viability counter-screen for ATXN expression inhibitors | S2 cells (HEK-293 line with an ATXN2-luciferase reporter) viability, CellTiter-Fluor protease fluorescence, 24 h | Potency, µM (highest dose often 56.7 µM), usual class: cytotoxic | 0.49% of 400,000 active | AID 651635; further: nearly all actives have a fitted effect of over 40% in size
# DT40 TDP1 CPT: DT40-hTDP1 cell growth loss with CPT | chicken DT40 Tdp1-/-;hTDP1 cells + 20 nM CPT, ATP luminescence, 48 h | Potency, µM (top dose mostly 46.2 µM), for inactives: top-dose activity change, negative = growth inhibition, most hits filed as inhibitors | 12% of 420,000 active; further: on the % scale 0 is the no-effect control and ±100 the full control effect; nearly all actives have a fitted effect of over 55% in size
#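 Chicken DT40 Tdp1-/- cells stably complemented with human TDP1 were seeded at 400 cells/well in medium containing 20 nM camptothecin, exposed to pin-transferred compounds, and grown at 37 °C for at least 48 hr. Viability was read as ATP luminescence.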
# TGFb inhibitor: TGF-b pathway inhibition; HepG2 CAGA-GFP TGF-b/SMAD3 reporter, GFP fluorescence, 18 h; TGF-beta stimulated, 500 pg/mL final; Potency, µM (top dose mostly 46.1 µM), inactives show top-dose activity, negative = inhibition, most hits filed as inhibitors; 1.2% of 410,000 active; further: on the % scale 0 is the no-effect control and ±100 the full control effect; nearly all actives have a fitted effect of over 65% in size
#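 Inhibition was scored as loss of TGF-beta-induced (500 pg/mL final, 18 hours, 37 degrees C) GFP in HEPG2 cells carrying a CAGA-GFP reporter, in DMEM with 1% FBS. Well GFP was summed per cell; Activity was normalised to unstimulated and stimulated DMSO wells, then concentration-response fitting.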
# ATXN2 expr inh: inhibitors of ATXN2 expression. HEK-293 ATXN2-luciferase reporter, luminescence, 24 h. Potency, µM (series often up to 57 µM), inactives show at the top dose activity change, negative = inhibition, hits mostly inhibitors. 0.72% of 360,000 active; further: on the % scale 0 is the no-effect control and ±100 the full control effect; nearly all actives have a fitted effect of over 55% in size
#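 qHTS (up to 57 uM final) was run with 24 h compound exposure of reporter cells at 37 °C. Each well was multiplexed: SteadyGlo luminescence measured ATXN2-luciferase expression after a fluorogenic Gly-Phe-AFC viability readout (25 uM final).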
# HepG2 tox: HepG2 cytotoxicity, counter-screen for TGF-b inhibitors | HepG2 CAGA-GFP viability, ATP luminescence, 18 h | Potency, µM (series often up to 46.1 µM), for the others: at the top dose activity change, negative = cytotoxicity, most hits filed as cytotoxic | 0.76% of 410,000 active | AID 588856
#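 CellTiter-Glo luminescence gave cytotoxicity after 18 hours at 37 degrees C. The cells were HepG2 CAGA-GFP in 1% FBS DMEM, stimulated with 500 pg/mL TGF-beta after compound addition. %Activity was normalised to no-cell wells (complete cell-killing) and DMSO (no toxicity), and curves were fitted and classified.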
# TDP1 cell noCPT: qHTS for Inhibitors of human tyrosyl-DNA phosphodiesterase 1 (TDP1): qHTS in cells in absence of CPT | DT40 Tdp1-/- hTDP1 cells, no CPT, ATP luminescence, 48 h | Potency, µM (top dose mostly 46.2 µM), inactives show top-dose activity change, negative = growth inhibition, most hits filed as inhibitors | 15% of 420,000 active | AID 686978, 2013; further: on the % scale 0 is the no-effect control and ±100 the full control effect; nearly all actives have a fitted effect of over 55% in size
#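 Camptothecin absent (DMSO only). Human TDP1-complemented DT40 knockout cells, 400 cells/well, 37 °C for minimum 48 hr; ATP measured via CellTiter-Glo, 30 min dark incubation, luminescence.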
# Active calls of the source: *; i = inactive; ? = inconclusive; / = not tested or not shown; [ ] = remark or other dose. The call rests on the fitted dose curve; in most records, active means well fitted curve in the direction sought with a large enough effect; inconclusive means small, poorly fitted or top-dose-only effect, or another doubt; inactive means no such curve, though single readings can be large; an effect the other way counts as inactive or inconclusive. Potency means the concentration at half of the fitted maximal effect.
SMILES,ATXN viability,DT40 TDP1 CPT,TGFb inhibitor,ATXN2 expr inh,HepG2 tox,TDP1 cell noCPT
O=P(c1ccccc1)(c1ccccc1)c1nc(-c2ccc(Cl)cc2)oc1N1CCOCC1,?,?,?,-18%,-28%,-21%
COc1cc(=O)n2c(c1C(=O)N(C)Cc1nonc1C)CCN(Cc1ccc(F)cc1)CC2,i,6%[9.04 µM],/,/,/,-15%
Cn1c(=O)oc2cc(S(=O)(=O)NC(CC(=O)O)c3cccc(Br)c3)ccc21 (stereo not given),/,29%,-23%,/,-8%,10%
O=C(Cn1ncc2c3ccccc3n(Cc3ccccc3)c2c1=O)N1CCCCCC1,?,?,1%,7%,1%,?
CCCCCCCCNCCS(=O)(=O)NCc1ccccc1OC,?,-93%,?,?,-96%,-87%
O/N=C/c1ccccc1Oc1ccccc1,i,-12%,2%,-34%,-29%,-23%
C=CCn1nc(C(=O)Nc2ccc(OC)cc2)cc1-c1sc(NC(=O)c2ccccc2)nc1C,/,18µM*,/,/,/,?
COc1ccc(-c2n[nH]c(=S)n2-c2cc(OC)ccc2OC)cc1,i,-29%,-7%,22%,-8%,-24%
O=C(CSc1ncc(-c2ccccc2)[nH]1)Nc1ccc(Cl)cc1,i,21µM*,?,-13%,-64%,?
COc1cccc(CN2CCC2(C)C(=O)Nc2cccc(Oc3ccccc3)c2)c1F (stereo not given),i,10µM*,?,-23%,-1%,7.3µM*
CC(C)C[C@H](NC(=O)[C@@H](Cc1c[nH]c2ccccc12)NC(=O)[C@H](Cc1ccc(O)cc1)NC(=O)[C@H](CO)NC(=O)[C@H](Cc1c[nH]c2ccccc12)NC(=O)[C@H](Cc1cnc[nH]1)NC(=O)[C@@H]1CCC(=O)N1)C(=O)N[C@@H](CCCN=C(N)N)C(=O)N1CCC[C@@H]1C(=O)NCC(N)=O,/,9%,/,/,/,-15%
CCOc1ccc(NC(=O)c2oc(=O)c3ccccc3c2-c2ccc(C)cc2)cc1,i,?,-6%,-14%,-3%,?
Cc1ccc(CNCc2cn[nH]c2-c2ccc(C)cc2)cc1,/,7.9µM*,-17%,/,-15%,13µM*
O=C(/C=C/c1ccccc1Cl)N1CCCN(C(=O)/C=C/c2ccccc2Cl)CC1,i,18µM*,-1%,4%,-25%,21µM*
COc1ccccc1C(C(=O)c1ccccc1)c1ccc2ccccc2c1 (stereo not given),/,?,/,/,/,16µM*
C[n+]1c(-c2ccccc2)cc2c(=Cc3ccccc3)c3ccccc3n21,/,0.52µM*,18µM*,9.5µM*,-24%,0.52µM*
N#C/C(=C/c1cccc(O)c1)C(=O)NCc1ccc(Cl)cc1,i,?,?,-24%,-64%,16µM*
CCCCc1cc(=O)oc2cc(C)cc(OC(C)C(=O)NCc3cccnc3)c12 (stereo not given),i,?,-1%,-21%,-5%,-20%
Cc1ccc(N2C(=O)CS/C2=N\C(=S)Nc2ccccc2)cc1,i,?,5%,-2%,-3%,5.8µM*
Cc1ccc(C)c(CN2CCCN(Cc3cc(C)ccc3C)S2(=O)=O)c1,i,?,?,-9%,-5%,9.2µM*
Cc1ccc2nc(C(C)(C)C)c(Cc3cccc(F)c3)n2c1,?,15µM*,?,?,-23%,18µM*
COCc1cccc(-c2csc(C(O)c3cccc(OC)c3)n2)c1 (stereo not given),i,18µM*,12%,-9%,-4%,?
CC(=O)N1CCN(CC(=O)Nc2ccccc2Sc2ccccc2)CC1,i,?,2%,-13%,-3%,23µM*
CCOc1ccc(Br)cc1S(=O)(=O)Nc1cccc(S(=O)(=O)N(C)C)c1,i,-1%,7%,-8%,16%,5%
CC(C)(C)n1cnnc1Sc1ncccc1[N+](=O)[O-],i,3%,-7%,/,8%,-1%
CC(=O)N1CCN(c2ccc(C(N)=O)cc2[N+](=O)[O-])CC1,i,-10%,1%,0%,5%,-1%
CCCCN(C)C(=O)c1sc(=O)n(Cc2c(C)cccc2C)c1C,i,?,-20%,-14%,-15%,?

# Assay outcomes deposited in PubChem BioAssay by National Center for Advancing Translational Sciences (NCATS).
